# Bioassay records deposited in PubChem BioAssay by The Scripps Research Institute Molecular Screening Center.
# The list is not random: actives were taken first. Their share in the collection is about 5.7%.
# AHR activator: activators of human aryl hydrocarbon receptor | P35869 | AHR-responsive luciferase reporter cells, luminescence | activation, % at 5 µM | 320,000 compounds, 2.5% hits | AID 2796; in the data active = activation above about 47%;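 note: 0% = vehicle wells and 100% = reference agonist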
# DAX1 inh-1: inhibitors of DAX1 repression of SF-1 activated StAR promoter | HEK293T StAR-luciferase reporter, SF-1/DAX-1 repression relief | inhibition, % at 6.8 µM | 370,000 compounds, 1.1% hits | AID 652010;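 active = inhibition above the mean over all tested compounds plus 3 SD, cut at about 3.6% in these data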;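 note: 0% = DAX-1 cells with DMSO and 100% = cells lacking DAX-1 with DMSO; higher inhibition means more luminescence from relief of DAX-1 repression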
# DAX1 inh-2: NR0B1 (DAX1) inhibition; P51843; HEK293 Gal4-DAX1 luciferase reporter, luminescence; inhibition, % at 6.75 µM; 340,000 compounds, 0.99% hits; AID 504766;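 active = inhibition above the mean over all tested compounds plus 3 SD, cut at about 4.2% in these data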;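 note: 0% = DAX1-transfected cells with DMSO and 100% = empty-vector control cells with DMSO; inhibition shows as a rise in luminescence from relieved DAX1 repression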
# hgDAF-12 ag: agonists of H. glycines DAF-12 nuclear receptor; activation, % at 6.8 µM; 370,000 compounds, 1.8% hits; HEK293 GAL4-hgDAF12 UAS-luciferase reporter, agonist luminescence; normalized to butyrate control; AID 687014;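 active = activation above a cutoff set at the mean of all screened compounds plus 3 SD, cut at about 10% in these data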;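 note: 0% = DMSO wells and 100% = sodium butyrate wells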
# ssDAF12 agonist: S. stercoralis DAF-12 activation, primary screen. HEK293 ssDAF-12/GRIP1 lit1-tk-luc reporter, luminescence; % of 3 µM dafachronic acid response. activation, % at 6.8 µM. 370,000 compounds, 1% hits. AID 652126;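 active = activation above the mean over all tested compounds plus 3 SD, cut at about 0.9% in these data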;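 note: 0% = DMSO-only wells and 100% = 3 µM delta7-dafachronic acid wells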
# hcDAF12 agonist: activates DAF-12 receptor from parasite H. contortus | activation, % at 6.8 µM | HEK293 hcDAF-12 lit1-tk-luc reporter, luminescence; 0% DMSO, 100% Δ7-dafachronic acid | 370,000 compounds, 1.4% hits;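 active = activation above the mean of all tested compounds plus 3 SD, cut at about 5.5% in these data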;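 note: 100% = response to 3 µM Δ7-dafachronic acid high control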
# LXR ag: counter-screen for hcDAF-12 agonists: agonists of human LXR-beta. HEK293 Gal4-LXR tk-luc reporter, luminescence, 24 h; normalized: DMSO 0%, positive control 100%. 3,400 tested, under 10 active. activation, % at 6.8 µM. shares compounds with hcDAF12 agonist;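 active = mean percent activation of the reporter above a cutoff set as the average over tested compounds plus their standard deviation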
# Target sequence (P55055 whole entry, looked up, the tested form may be a part): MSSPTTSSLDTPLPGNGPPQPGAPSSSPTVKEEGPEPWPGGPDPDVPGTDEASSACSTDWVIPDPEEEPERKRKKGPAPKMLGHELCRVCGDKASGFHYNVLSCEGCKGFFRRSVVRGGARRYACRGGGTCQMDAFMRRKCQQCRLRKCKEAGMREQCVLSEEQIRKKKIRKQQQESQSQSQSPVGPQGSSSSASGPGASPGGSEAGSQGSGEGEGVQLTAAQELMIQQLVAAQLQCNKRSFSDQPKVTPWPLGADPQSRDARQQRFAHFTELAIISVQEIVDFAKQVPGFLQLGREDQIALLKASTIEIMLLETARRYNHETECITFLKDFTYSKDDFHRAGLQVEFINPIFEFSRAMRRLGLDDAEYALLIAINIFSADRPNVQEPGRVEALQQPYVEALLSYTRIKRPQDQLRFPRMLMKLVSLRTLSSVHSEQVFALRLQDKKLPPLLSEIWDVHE
# hcDAF12 conf: confirmation of H. contortus DAF-12 agonists; shares compounds with hcDAF12 agonist; HEK293 hcDAF-12 lit1-tk-luc reporter, luminescence; % of Δ7-dafachronic acid response; activation, % at 6.8 µM; 3,400 compounds, 61% hits; AID 743032;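 active = mean activation across triplicate tests above the threshold derived from the earlier primary screen, cut at about 5.5% in these data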;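 note: 0% = DMSO only wells and 100% = 3 µM Δ7-dafachronic acid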
# * marks the source's active call; other numbers are inactive results; · = no result given.
SMILES,AHR activator,DAX1 inh-1,DAX1 inh-2,hgDAF-12 ag,ssDAF12 agonist,hcDAF12 agonist,LXR ag,hcDAF12 conf
COCc1cc(C)nc(SCC(=O)Nc2nc(C)cs2)c1C#N,-3,2,-2,10,0,9.7*,1,6.3*
Clc1ccc(Nc2nc(-c3cccnc3)cs2)cc1,45,2,1,12*,1.9*,9.3*,1,11*
Nc1cc(C(=O)c2ccccc2)ccc1N1CCOCC1,30,1,1,1,0,1,·,·
COc1ccc(CNC2CCC23CCCCC3)cc1OC (stereo not drawn),·,·,·,-1,-2,-2,·,·
O=C(NC(=S)NCc1ccccc1)c1ccc(Br)o1,15,0,1,1,-1,1,·,·
CC(=O)Nc1c(-c2ccc3ccccc3c2)nc2ccccn12,51*,2,4.2*,9,1.9*,7.6*,1,7.3*
Cc1cc2ncc(-c3cccs3)nc2cc1C,·,3,-1,18*,2.1*,15*,3,18*
COc1ccc(F)cc1S(=O)(=O)Nc1ccncc1,0,0,0,2,-1,0,·,·
Cn1c(=O)c(/C=C/c2ccc(F)cc2)nc2ccccc21,·,1,1,7,0,10.0*,0,9.9*
COc1ccc(CCNC(=O)C2CC(c3ccccc3[N+](=O)[O-])=NO2)cc1 (stereo not drawn),15,1,4,8,1.3*,7.6*,1,6.6*
O=C1[C@H]2CCCC[C@H]2C(=O)N1CCCCN1CCN(c2nsc3ccccc23)CC1,5,-1,-1,-2,-1,-1,·,·
Oc1csc(Cc2nc(-c3ccc(Br)cc3)cs2)n1,78*,2,2,12*,0,8.8*,0,7.6*
Cc1nn(-c2ccccc2)c(Cl)c1/C=N/NC(=O)OC(C)(C)C,1,0,0,0,0,-3,·,·
CCOc1ccc(-c2nc(CCl)cs2)cc1,10,2,3,13*,-1,9.1*,0,3
CC(C)CC(c1nc2ccccc2[nH]1)n1c(-c2ccccc2Br)nc2ccccc21 (stereo not drawn),·,-2,·,0,-1,2,·,·
COc1ccc(CCNC(=O)COC(=O)C23CC4CC(CC(C4)C2)C3)cc1,-4,-2,-2,5,0,6.8*,0,1
COc1cccc(CNc2nc3cc(-c4cnn(Cc5ccccc5)c4)sc3c(=O)n2C)c1,·,-5,·,-13,-2,-5,·,·
O=C(Nc1ccc2cccnc2c1)c1ccc(Br)cc1,50*,0,3,7,0,8.6*,0,7.0*
Cc1csc(NC(=O)c2ccccc2[N+](=O)[O-])n1,2,1,-1,-2,1,-1,·,·
CN1CC(=O)N2[C@@H](C[C@]3(c4c[nH]c5ccccc45)c4ccccc4N(S(=O)(=O)c4ccccc4)[C@H]23)C1=O,·,·,·,-1,0,6.6*,0,4
O=C(NC1=NCCS1)c1cccs1,8,0,2,3,-1,0,·,·
O=C(NN=C1C2CC3CC(C2)CC1C3)c1ccccc1O,6,2,0,0,-1,0,·,·
Cc1cccc(OCc2cc(-c3ccccc3)no2)c1C,-2,1,3,3,-1,1,·,·
Cc1ccccc1-c1ccc(C(=O)Nc2cccc(F)c2)o1,21,0,2,8,0,7.3*,0,5.7*
Nc1cc2c(cc1Cl)-c1ccccc1C2,·,0,4,12*,0,7.5*,0,4
SMILES,AHR activator,DAX1 inh-1,DAX1 inh-2,hgDAF-12 ag,ssDAF12 agonist,hcDAF12 agonist,LXR ag,hcDAF12 conf
CC(=O)NCCC(=O)N1CCc2c([nH]c3ccccc23)C1c1cccc(C)c1 (stereo not drawn),25,0,1,9,0,7.1*,0,7.6*
CCOC(=O)N1N=C(c2ccc(OC)cc2)CC1(O)C(F)(F)F (stereo not drawn),7,4.1*,1,9,1.8*,7.9*,1,6.4*
Nc1cc(=O)[nH]c(SCC(=O)c2ccc(O)cc2O)n1,1,1,1,1,-1,-1,·,·
O=C(CCl)Nc1ccc(N=Nc2ccccc2)cc1,·,-1,2,5,0,3,·,·
COc1ccc(Cl)cc1-c1nc(-c2ccc(Br)o2)no1,31,0,0,4,1,8.2*,0,8.8*
CCCN1CCC(NC(=O)C2CCCCC2C(=O)O)CC1 (stereo not drawn),-1,0,1,0,-1,0,·,·
NC(=O)c1ccccc1NC(=S)NC(=O)c1ccc(Br)o1,35,1,3,7,0,9.2*,0,5
Nc1nc2c(ncn2[C@@H]2O[C@H](CNCc3ccccc3)[C@@H](O)[C@H]2O)c(=O)[nH]1,·,1,·,2,-1,1,·,·
COc1ccc2[nH]cc(C(=O)CNc3nc(C)cs3)c2c1,41,2,0,8,0,7.3*,0,7.6*
CCCCc1c(-c2ccc(F)cc2)ncn1CCc1ccccc1OC,·,0,·,-2,-1,-2,·,·
O=[N+]([O-])c1ccc(-c2ccc(C=Nc3cccc4ccccc34)o2)cc1,42,1,0,2,0,6.8*,0,1
COc1ccc2nccnc2c1[N+](=O)[O-],-2,0,2,0,-1,-2,·,·
CCN(C[C@H]1N[C@@](CC)(C(=O)OC)[C@H]2C(=O)N(C)C(=O)[C@@H]12)C(=O)c1ccc(F)cc1,-1,1,1,-4,-1,12*,0,3
Cc1ccc(-c2cc3nc(C)cc(NCc4ccco4)n3n2)cc1,17,3,2,9,2.4*,8.5*,1,6.2*
Cn1c(=O)c(/C=C/c2ccccc2)nc2ccccc21,53*,4.2*,3,23*,2.4*,13*,1,16*
CCCc1cc2c(=O)c(-c3nc4ccccc4s3)c(COCC(=O)O)oc2cc1O,·,1,1,9,0.9*,6.8*,0,7.7*
NS(=O)(=O)c1cccc(NC(=O)CC23CC4CC(C2)CC(CC(=O)Nc2cccc(S(N)(=O)=O)c2)(C4)C3)c1,1,0,0,2,-1,-1,·,·
